JMJD2A Tudor inh: qHTS Assay for Inhibitors of JMJD2A-Tudor Domain. Potency, µM (doses to about 114 µM), usual class: inhibitors. AlphaScreen JMJD2A-Tudor / H3K4me3 peptide binding. Lysine-specific demethylase 4A (Homo sapiens), O75164. actives 4.4% (n = 390,000); also: nearly all actives have a fitted effect of over 50% in size
HP1b chromo inh: HTS for Inhibitors of HP1-beta Chromodomain Interactions with Methylated Histone Tails | Potency, µM (highest dose often 114 µM), hits mostly inhibitors | Chromobox protein homolog 1 (Homo sapiens), P83916 | actives 0.56% (n = 390,000) | AID 540317, 2011 | AlphaScreen HP1-beta / biotin-H3K9me3 peptide binding; also: nearly all actives have a fitted effect of over 70% in size
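HP1-beta protein (50 nM final) preincubated 30 min at room temperature with biotinylated H3(1-18)K9me3 peptide (50 nM) in PBS pH 7.4, 0.01% Tween-20, then compound added for 30 min. AlphaScreen streptavidin donor/nickel chelate acceptor beads (10 ug/mL final), 30 min dark, luminescence read.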
L3MBTL1 block: qHTS Assay for the Inhibitors of L3MBTL1 | actives 0.66% (n = 230,000) | Lethal(3)malignant brain tumor-like protein 1 (Homo sapiens), Q9Y468 | Potency, µM (series often up to 57.1 µM), most hits filed as inhibitors | AlphaScreen L3MBTL1–H3K9me1 peptide binding; also: nearly all actives have a fitted effect of over 60% in size
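AlphaScreen proximity signal between nickel-chelate acceptor and streptavidin donor beads (final 10 ug/mL) reports binding of 50 nM L3MBTL1 to 75 nM biotin-H3 K9me1 peptide; complex incubated with compounds 30 min at room temperature; cefsulodin titration as control.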
BAZ2B block: qHTS Assay for Inhibitors of BAZ2B; Bromodomain adjacent to zinc finger domain protein 2B (Homo sapiens), Q9UIF8; AlphaScreen BAZ2B-H3K14Ac peptide displacement; Potency, µM (series often up to 114 µM), most hits filed as inhibitors; actives 4.4% (n = 360,000); AID 504333, 2011; also: nearly all actives have a fitted effect of over 60% in size
Target sequence (Q9UIF8 whole entry, looked up, the tested form may be a part): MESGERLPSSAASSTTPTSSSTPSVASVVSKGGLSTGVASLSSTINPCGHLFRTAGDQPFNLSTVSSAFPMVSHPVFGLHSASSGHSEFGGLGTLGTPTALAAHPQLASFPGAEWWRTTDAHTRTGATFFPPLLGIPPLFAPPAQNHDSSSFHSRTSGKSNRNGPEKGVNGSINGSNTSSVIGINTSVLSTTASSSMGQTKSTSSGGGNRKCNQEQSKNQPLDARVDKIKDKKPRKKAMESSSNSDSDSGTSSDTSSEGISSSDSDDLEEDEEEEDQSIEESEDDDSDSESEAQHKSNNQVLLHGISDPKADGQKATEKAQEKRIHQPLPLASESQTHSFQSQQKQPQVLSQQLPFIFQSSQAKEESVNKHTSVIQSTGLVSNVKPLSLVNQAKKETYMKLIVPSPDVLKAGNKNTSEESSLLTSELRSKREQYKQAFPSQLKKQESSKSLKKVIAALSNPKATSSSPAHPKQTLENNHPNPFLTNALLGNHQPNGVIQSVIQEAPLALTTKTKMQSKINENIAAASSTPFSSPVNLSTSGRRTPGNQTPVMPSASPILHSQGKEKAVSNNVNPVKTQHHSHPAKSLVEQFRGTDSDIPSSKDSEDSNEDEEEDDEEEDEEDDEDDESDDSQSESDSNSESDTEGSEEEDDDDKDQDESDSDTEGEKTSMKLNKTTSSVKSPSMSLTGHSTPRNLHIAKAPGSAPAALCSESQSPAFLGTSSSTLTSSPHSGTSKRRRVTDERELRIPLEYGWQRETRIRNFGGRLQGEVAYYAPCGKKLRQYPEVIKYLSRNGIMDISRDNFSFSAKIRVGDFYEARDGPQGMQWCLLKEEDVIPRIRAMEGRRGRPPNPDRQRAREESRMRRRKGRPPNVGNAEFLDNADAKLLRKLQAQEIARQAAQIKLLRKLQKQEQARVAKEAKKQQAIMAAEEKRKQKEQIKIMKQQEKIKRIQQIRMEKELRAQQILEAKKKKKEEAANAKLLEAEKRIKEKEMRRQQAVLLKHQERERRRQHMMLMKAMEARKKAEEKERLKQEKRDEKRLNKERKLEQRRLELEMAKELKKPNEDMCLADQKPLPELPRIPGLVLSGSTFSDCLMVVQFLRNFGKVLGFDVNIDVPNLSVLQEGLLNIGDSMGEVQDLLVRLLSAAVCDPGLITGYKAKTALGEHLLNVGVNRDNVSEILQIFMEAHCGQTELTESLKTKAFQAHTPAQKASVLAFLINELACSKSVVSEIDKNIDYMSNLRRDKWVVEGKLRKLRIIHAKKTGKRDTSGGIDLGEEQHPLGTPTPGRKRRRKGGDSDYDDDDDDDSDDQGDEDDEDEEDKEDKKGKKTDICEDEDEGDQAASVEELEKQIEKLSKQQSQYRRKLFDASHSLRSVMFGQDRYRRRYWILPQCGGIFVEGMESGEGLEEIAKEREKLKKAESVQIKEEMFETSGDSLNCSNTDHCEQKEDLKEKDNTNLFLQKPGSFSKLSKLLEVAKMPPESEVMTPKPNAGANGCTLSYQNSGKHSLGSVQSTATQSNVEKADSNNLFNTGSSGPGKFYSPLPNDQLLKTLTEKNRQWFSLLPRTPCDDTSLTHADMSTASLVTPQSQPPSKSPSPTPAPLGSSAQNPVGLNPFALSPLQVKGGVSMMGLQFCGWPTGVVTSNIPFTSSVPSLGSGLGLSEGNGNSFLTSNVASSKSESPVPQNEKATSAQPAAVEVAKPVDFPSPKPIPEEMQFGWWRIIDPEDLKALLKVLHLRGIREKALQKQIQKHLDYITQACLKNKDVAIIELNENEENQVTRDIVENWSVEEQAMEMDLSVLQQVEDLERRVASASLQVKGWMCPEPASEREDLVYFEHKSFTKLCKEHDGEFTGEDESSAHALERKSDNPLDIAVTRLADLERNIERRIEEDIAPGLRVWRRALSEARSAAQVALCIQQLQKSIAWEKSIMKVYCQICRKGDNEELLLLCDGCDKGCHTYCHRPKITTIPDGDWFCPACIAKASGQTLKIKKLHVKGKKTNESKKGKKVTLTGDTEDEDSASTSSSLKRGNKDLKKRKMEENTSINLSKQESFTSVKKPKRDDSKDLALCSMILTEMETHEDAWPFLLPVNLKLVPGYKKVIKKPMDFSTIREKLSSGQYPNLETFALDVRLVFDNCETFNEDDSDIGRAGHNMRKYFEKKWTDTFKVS
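AlphaScreen displacement of biotin-H3(5-23)K14Ac peptide (50 nM final) from BAZ2B (50 nM final) in PBS pH 7.4, 0.01% Tween-20; complex preformed 30 min RT, then compounds (top 110 uM) 30 min RT, beads 20 min dark.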
G9a block: qHTS Assay for Inhibitors of Histone Lysine Methyltransferase G9a | Histone-lysine N-methyltransferase EHMT2 (Homo sapiens), Q96KQ7 | G9a H3K9 monomethylation, AlphaScreen, 2 h | Potency, µM (doses to about 102 µM), actives largely listed as inhibitors | actives 8.8% (n = 350,000) | AID 504332, 2011; also: nearly all actives have a fitted effect of over 75% in size
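Compounds were preincubated with 20 nM G9a for 15 min, after which biotinylated H3K9 peptide (500 nM) and SAM (20 uM) started a 2 h room-temperature reaction. Monomethylated product was quantified by antibody-based AlphaScreen chemiluminescence.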
Numbers stand for hits; i = inactive; ? = inconclusive; nt = no result given; [ ] = dose if it differs, or a comment. Rows were chosen to be rich in hits. Some 11% of all compounds tested hit in one or more screens of this group. Calls follow the shape of the dose curve; as a rule, active = well fitted inhibition curve with a large enough effect; inconclusive = small, poorly fitted or top-dose-only effect; inactive = no such curve, though single readings can be large or run the other way.

SMILES | JMJD2A Tudor inh | HP1b chromo inh | L3MBTL1 block | BAZ2B block | G9a block
CC(C)CN(C(=O)CSc1nn(-c2ccc(Cl)cc2)c(=S)s1)C1CCS(=O)(=O)C1 (stereo unspecified) | i | i | i | i | 20µM
COc1cccc(NS(=O)(=O)c2cc(-c3cnc(C4CC4)o3)ccc2C)c1 | i | i | nt | i | ?
CC1(c2ccc3ccccc3c2)NC(=O)N(CC(=O)N2CCN(Cc3ccc(C#N)cc3)CC2)C1=O (stereo unspecified) | i | i | i | i | ?
CC1(C)CC(NS(=O)(=O)c2ccc(C(C)(C)C)cc2)CC(C)(C)N1 | i | i | i | i | i
COc1cccc(C2NC(=O)NC(C)=C2C(=O)Nc2ccccc2C)c1 (stereo unspecified) | nt | nt | i | i | i
CCOC(=O)c1cc(-c2ccc(OC)cc2)n(CCC(=O)Nc2nc3ccc(OCC)cc3s2)c1C | i | i | nt | i | i
CCc1sc(C(=O)Nc2nccs2)cc1C | i | i | nt | i | i
Cc1cccn2c(=O)c3cc(C(=O)NC4CCCC4)c(=N)n(Cc4ccc(F)cc4)c3nc12 | i | i | nt | i | i
O=C(NC1CCCCC1)C(c1ccncc1)N(Cc1ccc(F)cc1)C(=O)c1ccccn1 (stereo unspecified) | i | i | i | i | ?
COc1cc(OC)cc(C(=O)Nc2ccc3c(c2)N(C2CCCC2)C(=O)c2ccccc2S3)c1 | i | i | nt | i | i
CC(=O)Nc1nc(C)c(-c2csc(Nc3ccc(O)cc3)n2)s1 | 50µM | ? | i | 50µM | 4.5µM
OCCC1CN(Cc2cc3ccccc3o2)CCN1Cc1ccc(F)cc1 (stereo unspecified) | i | i | i | i | i
C=CCn1c(-c2ccoc2)n[nH]c1=S | 5.01µM | ? | i | ? | i[0.501 µM]
S=c1sscc1-c1ccccc1 | 31.6µM | 20µM | nt | nt | nt
O=C(CC1C(=O)NCCN1Cc1cccc(Oc2ccccc2)c1)NCCCn1cccn1 (stereo unspecified) | i | i | i | i | 50.1µM
COc1ccc(OC)c(C(c2nnnn2CC2CCCO2)N2CCN(C)CC2)c1 (stereo unspecified) | i | i | nt | 79µM | ?
Cc1oc2ccc(O)c(CN3CCN(C)CC3)c2c1C(=O)Nc1ccc(C(C)C)cc1 | i | i | nt | i | i
O=C(NN=Cc1c(O)ccc2ccccc12)c1ccc2c(c1)OCO2 | i | i | i | nt | nt
CO/N=C/c1ccc(N2CCN(C(=O)c3ccc(Cl)cc3Cl)CC2)c([N+](=O)[O-])c1 | ? | i | i | ? | 20µM
Oc1cccc(CN2CCCCC2)c1 | i | i | i | i | i

Screening data: PubChem, National Center for Advancing Translational Sciences (NCATS)
